Screening data (PubChem BioAssay)
The list is not random: actives were taken first. Their share in the collection is about 4.8%.
AI-2 QS modul: modulates the Vibrio harveyi AI-2 quorum sensing system. hit rate 0.4% among 300,000. activity change, % at 7.5 µM. Vibrio harveyi JMH597 AI-2 luminescence/OD600 ratio, 9 h; stronger effect = lower value; strain lacks LuxN and CqsS sensors; 0 = neutral-control median; in the data active means activity change below about -75%, passing the limit was not always enough; inconclusive means no clear call, values can overlap the other calls;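 further: luminescence divided by OD600 gain over 9 h not by final OD600 alone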
ALR inh: inhibitors of human sulfhydryl oxidase ALR. inhibition, % (concentration not given with the values). purified ALR, DTT oxidation, H2O2 HRP-luminol luminescence. hit rate 3.8% among 290,000. P55789;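 active means mean replicate inhibition above about 79%, with every replicate also reaching it, limit read from the data; inconclusive means only one of the two criteria met; inactive means mean below limit and not every replicate reaching it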
Target sequence (P55789 whole entry, looked up): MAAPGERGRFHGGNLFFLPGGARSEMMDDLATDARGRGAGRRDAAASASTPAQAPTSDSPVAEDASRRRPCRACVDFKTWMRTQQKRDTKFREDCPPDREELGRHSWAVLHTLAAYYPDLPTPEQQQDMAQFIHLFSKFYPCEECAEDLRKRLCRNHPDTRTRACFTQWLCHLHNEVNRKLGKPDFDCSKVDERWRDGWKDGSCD
SUMO Mot1 rescue: blocks SUMOylation pathway, rescuing yeast Mot1-301 growth | AID 2716 | hit rate 1% among 320,000 | growth rescue, % at 18.8 µM | S. cerevisiae Mot1-301 growth rescue, ATP luminescence, 38.5C; percent above DMSO median, 100 means doubled;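 active means every valid replicate shows activation above 250% relative to neutral control wells; inactive means the rest, any valid replicate at or below 250%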
HIF activator: HIF pathway transcriptional activation. U2OS HRE-luciferase reporter, luminescence; normalized: DMSO 0%, desferrioxamine 100%. activation, % at 7.5 µM (by protocol). hit rate 0.32% among 300,000;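 active means mean activation of at least 10% of the iron chelator positive control signal, with at least half of replicates also reaching 10%; inconclusive means mean and replicate majority disagree about reaching 10%; inactive means mean and most replicates under 10%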
Of the large screens only hits and unclear results are named; the others gave an inactive call.

CN(C(=O)CN1C(=O)/C(=C/c2ccccc2F)SC1=S)C1CCS(=O)(=O)C1 (stereo unspecified)	none
CCN(CC)CCn1c(SCC(=O)Nc2ccc(F)cc2)nc2c(sc3ccccc32)c1=O	ALR inh 99
COc1ccc(NC(=O)CSc2c3c(nc4ccccc24)CCCC3)c(OC)c1	ALR inh 100
Cc1cc(C)n(-c2ccc3cccc(NS(C)(=O)=O)c3n2)n1	HIF activator 52
Nc1c(C(=O)N2CCCCC2)sc(=S)n1-c1ccccc1	ALR inh 98.9 (no result: HIF activator)
COc1ccc(-c2ccc(CO)o2)cc1N	ALR inh 99
COc1ccc(C(=O)NCCc2ccccc2F)cc1OC1CCN(C(C)=O)CC1	AI-2 QS modul inconclusive
CN1CCN(S(=O)(=O)c2ccc(SCCOc3ccccc3)nc2)CC1	none (no result: ALR inh)
CC1=NN(c2ccccc2)C(=O)/C1=C/C=C/C=C/N(C)C	ALR inh 96
Cc1nc(C)c(-c2ccc(SCC(=O)Nc3ccc(C)c(Cl)c3)nn2)s1	none
CCN(CC)c1ccc(NC(=O)COC(=O)CCC(=O)c2cccs2)cc1	ALR inh 99.1 (no result: AI-2 QS modul, HIF activator)
O=[N+]([O-])c1cc(S(=O)(=O)C(F)(F)F)ccc1Sc1nc2ccccc2[nH]1	ALR inh 90.5
O=C(CNC(=O)c1cccs1)N/N=C/c1ccc(O)cc1O	none
COc1cc(/C=C2/SC(=S)N(CC(=O)O)C2=O)ccc1OC(=O)c1ccco1	ALR inh 98
CCOc1cc(/C=C(\C#N)C(=O)NCc2cccnc2)ccc1O	ALR inh 88.1
Fc1cccc(Nc2nc3ccccc3n3nnnc23)c1	none
C=CCN1C(=O)C2(OCCCO2)c2cc(Cl)ccc21	none
O=C(NNc1ccc([N+](=O)[O-])cc1)C1CC2CCCC(C1)C2=O (stereo unspecified)	ALR inh 85.8
COC(=O)[C@]1(C)N[C@H](CN(C)C(=O)Nc2ccc(C)cc2)[C@@H]2C(=O)N(C)C(=O)[C@@H]21	none (no result: AI-2 QS modul, HIF activator)
O=C(CCN1C(=O)S/C(=C\c2ccccc2)C1=O)NC1CCS(=O)(=O)C1 (stereo unspecified)	none
CN1C(=O)NC(c2ccc(Cl)cc2)C2=C1CC(C)(C)CC2=O (stereo unspecified)	ALR inh 94
C=CCNc1nc(C(=O)OC(C)C(=O)c2ccc(C)cc2)cs1 (stereo unspecified)	none (no result: AI-2 QS modul, HIF activator)
COc1ccccc1CNC(=O)COC(=O)c1ccc(C(=O)c2ccccc2)cc1	none (no result: AI-2 QS modul, HIF activator)
CC1=C(C(=O)N2CCN(c3cc(C)ccc3C)CC2)C2(CCCCC2)OC1=O	ALR inh 87 (no result: HIF activator)
C/C(=N\Nc1nc2ccccc2[nH]1)c1ccccn1	AI-2 QS modul -87, HIF activator 179 (no result: ALR inh)
COc1ccc(C(CNC(=O)COc2cccc(C(F)(F)F)c2)N2CCCC2)cc1 (stereo unspecified)	none (no result: AI-2 QS modul, HIF activator)
CCOC(=O)c1c(/N=C/c2cccc([N+](=O)[O-])c2O)sc(C)c1C	ALR inh 86
COc1ccc([C@H]2CC(=O)C=C(c3ccc4ncccc4c3)C2)cc1OC	none (no result: AI-2 QS modul, HIF activator)
O=C(CN1CCN(C(=O)N2CCOCC2)CC1)Nc1cc(Cl)ccc1Cl	none
O=C(Nc1nnc(C2=COCCO2)o1)c1ccc(S(=O)(=O)N2CCOCC2)cc1	none
COc1cc(/C=N/NC(=O)C(N)=O)cc(OC)c1O	ALR inh 99 (no result: SUMO Mot1 rescue)
Cc1ccc(C(=O)C2=C(O)C(=O)N(Cc3cccnc3)C2c2ccc(Cl)c(Cl)c2)o1 (stereo unspecified)	ALR inh 88
COc1ccc(O)c(CN2CCCC(N3CCc4ccccc4C3)C2)c1 (stereo unspecified)	none
O=C(NNC(=O)c1ccc(F)cc1F)c1ccc(-n2cnnn2)cc1	none
CCn1c(SCC(=O)Nc2ccc(N3CCOCC3)cc2)nnc1-c1ccco1	ALR inh 98
C=CCOc1ccc(/C=C2/C(=N)N3N=C(CC(=O)N4CCCC4)SC3=NC2=O)cc1OC	ALR inh 99 (no result: HIF activator)
Cc1oc(-c2cccs2)nc1CS(=O)CC(=O)NCc1ccc2c(c1)OCO2 (stereo unspecified)	none
CCC(C)(C)c1ccc(OC(=O)c2cccnc2Cl)cc1	none
CCCCCn1c(N2CCCC2)nc2c1c(=O)n(C)c(=O)n2C	ALR inh 98
Cn1nc(C(=O)NCC2COc3ccccc3O2)c2ccccc2c1=O (stereo unspecified)	none (no result: AI-2 QS modul, HIF activator)
Cc1cc(C)n(-c2nc3ccccc3c(=O)n2OCC#N)n1	HIF activator 14
C=CCOc1ccc(CNc2ccc3[nH]c(=O)[nH]c3c2)cc1	ALR inh 99
O=C(CC1SC(=O)NC1=O)Oc1ccc(/C=N/NC(=O)c2ccccc2O)cc1 (stereo unspecified)	ALR inh 99
Cc1cc(C(=O)N/N=C/c2cc(N=Nc3ccccc3)ccc2O)n[nH]1	HIF activator 19 (no result: ALR inh)
Cc1nnc(SCC(=O)N(C)CC(=O)Nc2ccccc2Cl)s1	none
Cc1[nH]nc(-c2ccc(O)cc2O)c1-c1nc2ccccc2s1	ALR inh 86.5
COc1cccc(C2C(C(=O)c3cccs3)=C(O)C(=O)N2CCN2CCOCC2)c1OC (stereo unspecified)	none (no result: ALR inh, SUMO Mot1 rescue)
CCCNS(=O)(=O)c1cccc(C(=O)NNC(=O)c2cc(C)oc2C)c1	none
CCCc1nnc(NC(=O)c2nc(S(=O)(=O)Cc3cccc(C)c3)ncc2Cl)s1	none
COCCNC(=O)CSc1c2c(nc3ccc(Cl)cc13)CCCC2	ALR inh 98
COc1ccc(NCc2nnc(SCC(=O)Nc3ccccc3OC)o2)cc1	none
O=C(O)c1c(C(=O)O)c(-c2ccc(Cl)c(Cl)c2)n2c1CSC2	ALR inh 97
COc1ccc(CNc2ncc(-c3ccc(Cl)cc3)n2C)c(OC)c1OC	none
COc1ccc(-c2cn(CCC(=O)NCc3ccc(C)cc3)c(-c3ccncc3)n2)cc1	none
CCOC(=O)COc1ccc2c(=O)c(-c3ccc(OC)c(OC)c3)c(C(=O)OCC)oc2c1	none
Cc1ccc2c(c1)cc(CN(Cc1ccc3c(c1)OCO3)C(=O)c1ccccc1)c1nnnn12	SUMO Mot1 rescue 336
CCOC(=O)c1[nH]c2ccc(OC)cc2c1N=CN(C)C	ALR inh 98
Brc1ccc(-c2nc3ncccn3c2NC2CCCCC2)o1	ALR inh 98.7
Cc1cccc(NC(=O)CSc2nnc(C)c(=O)n2N)c1	SUMO Mot1 rescue 461
COc1cccc(NC(=O)CSc2nnc(Cc3cccs3)n2-c2ccc(C)cc2)c1	none
COc1ccccc1N(C)S(=O)(=O)c1ccc(C)c(C(=O)NCc2ccccn2)c1	none (no result: AI-2 QS modul, HIF activator)
CC(CNC(=O)c1ccc(OC2CCN(Cc3ccccn3)CC2)cc1)c1ccccc1 (stereo unspecified)	none (no result: ALR inh)
CC1(C)Cc2ccccc2C2=C(C(=O)N3CCCCCC3)C(=O)C(=O)N21	SUMO Mot1 rescue 307
O=[N+]([O-])c1cccnc1N/N=C/c1ccccc1O	HIF activator 21
COc1ccc(S(=O)(=O)NCCC(=O)Nc2ccc(C)cc2)cc1	none
C#CCOCCOCCOCCNc1nc(N2CCN(C(=O)[C@H](CCCCN)n3cc(CN)nn3)CC2)nc(N2CCN(C(=O)[C@H](CC(N)=O)n3cc(C(N)[C@H](C)CC)nn3)CC2)n1 (stereo partly specified)	none (no result: AI-2 QS modul, HIF activator)
O=C(Nc1cc(S(=O)(=O)N2CCOCC2)ccc1N1CCCCC1)c1ccccc1Br	none (no result: AI-2 QS modul, ALR inh, HIF activator)
CC(=O)NC(Cc1ccc(C)cc1)C(=O)NC1CCN(S(=O)(=O)c2ccccc2)CC1 (stereo unspecified)	none (no result: ALR inh)
CCC(=O)N1CCN=C1SCc1ccccc1	none
Cc1c(C)n2c(SCC(=O)N3CCCCC3)nnc2[nH]c1=O	none
C/C(=N\NC(=O)C1CC1)c1ccccc1O	SUMO Mot1 rescue 640 (no result: AI-2 QS modul)
O=C(Cc1ccc(F)cc1)N1CCN=C1SCc1ccc([N+](=O)[O-])cc1	ALR inh 99
N#C/C(=N\Nc1ccc(Cl)cc1)C(N)=S	ALR inh 94
